The structures appear in SMILES notation. About 2,600 (0.72%) of roughly 360,000 compounds were called active. Where a call stands in place of a potency, no number is given. About 5% were inconclusive and are not listed. The full list was thinned out, with actives kept by preference. Unmarked numbers belong to inactive results. The call rests on the fitted dose curve; in most records, active means well fitted inhibition curve with a large enough effect; inconclusive means small, poorly fitted or top-dose-only effect; inactive means no such curve, though single readings can be large or run the other way.
Potency means the concentration at half of the fitted maximal effect.

The test in a line: Primary qHTS for Inhibitors of ATXN expression. Further: nearly all actives have a fitted effect of over 55% in size. The note with it: HEK-293 ATXN2-luciferase reporter, luminescence, 24 h; series mostly up to 57 µM. The method in brief:
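qHTS (up to 57 uM final) was run with 24 h compound exposure of reporter cells at 37 °C. Each well was multiplexed: SteadyGlo luminescence measured ATXN2-luciferase expression after a fluorogenic Gly-Phe-AFC viability readout (25 uM final).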
(In qHTS, concentration-response curves come from the screen itself.)
Regarding `Cc1cc(C)n(-c2nnc(N3CCN(c4ccccc4)CC3)nn2)n1`, the Potency result was “inactive”. Consider `CC(=O)c1cccc(-c2cnc3c(NC=O)cc(-c4cccc(C(=O)N(C)C)c4)cn23)c1`, for which the Potency entry was “inactive”.

For the compound `NCC[C@H](O)C(=O)N[C@@H]1C[C@H](N)[C@@H](O[C@H]2O[C@H](CN)[C@@H](O)[C@H](O)[C@@H]2O)[C@H](O)[C@@H]1O[C@H]1O[C@H](CO)[C@@H](O)[C@H](N)[C@@H]1O`, the activity change, negative = inhibition is 0.946% [at 0.709 µM]. For the compound `NC(=O)CSc1oc(-c2cccs2)nc1S(=O)(=O)c1ccccc1`, the Potency entry is “inactive”. The same measure, in the same setting: next, `COc1ccc(-c2nc(Cn3c(=O)cc(C)c4c(C)nn(-c5ccccc5)c43)c(C)o2)c(OC)c1`: “inactive”.

As to `COc1ccc(C(=O)Nc2nc(-c3ccc(S(=O)(=O)N4CCOCC4)cc3)cs2)cc1`, the Potency is 25.1 µM (active). For the compound `CCOC(=O)c1ccc(NC(=O)CC2C(=O)N(c3ccccc3)C(=O)N2Cc2cccs2)cc1` (stereo not drawn), the Potency result is “inactive”. With `COc1cccc(N2CCN(S(=O)(=O)c3ccc4c(c3)CCCN4C(C)=O)CC2)c1`, the Potency entry was “inactive”.

With `CCOc1cc(C2C(C(=O)Nc3ccc(OC)cc3)=C(C)Nc3nc(SC)nn32)ccc1O` (stereo not drawn), the Potency result was “inactive”. Still for that read-out and setting: the same measure for `O=C1NCCc2[nH]c(-c3ccncc3)cc21`: 6.11 µM (active); for `CCC(=O)N1CCc2cc(S(=O)(=O)NC(CC(C)C)C(=O)NCCc3cccc(C)c3)ccc21` (stereo not drawn): “inactive”; for `O=C(NC(=O)c1ccccc1)Nc1ccccc1O`: “inactive”.

Regarding `Cc1cc(NC(=O)/C=C/C(=O)N(c2ccccc2C)C(C(=O)NC2CCCC2)c2ccc(F)cc2)no1` (stereo not drawn), the Potency was 10 µM (active). Same read-out and setting: the same measure for `COc1ccc(OCC(O)CNCCNc2nccc(C(F)(F)F)n2)cc1` (stereo not drawn): “inactive”; for `COc1ccc(Sc2ccc(NC(=O)c3cccc(Cl)c3)cc2C#N)cc1`: “inactive”. Consider `Cc1ccccc1NC(=O)Cn1c(=O)n(Cc2ccco2)c(=O)c2ccc(C(=O)NC3CCCC3)cc21`, for which the Potency result was “inactive”. Turning to `CCCOc1ccc(C(=O)C(CCC(CNCC)C(=O)c2ccc(OCCC)cc2)CNCC)cc1` (stereo not drawn), the Potency is 17.8 µM (active). As for `Cc1ccc(S(=O)(=O)c2nnn3c2nc(N2CCN(c4ccccc4F)CC2)c2cc(Cl)ccc23)cc1C`, the Potency entry is “inactive”. Consider `O=C(NC(c1ccc(Cl)cc1)c1cnccn1)C1CCN(Cc2ccc(Cl)cc2)CC1` (stereo not drawn), for which the Potency result was “inactive”.

As to `COc1cccc(NC(=O)c2csnn2)c1`, the Potency entry was “inactive”.

Take `Cn1cc(C(=O)c2ccc(Cl)cc2Cl)cc1C(=O)NN`: the Potency result was “inactive”. Turning to `Cc1cccc(-c2nc(SCC(=O)Nc3cc(C)on3)c3c(=O)n(C)c(=O)n(C)c3n2)c1`, the Potency result is “inactive”. In the case of `COc1ccc(C2CC(c3ccccc3)=NN2C(=O)COC(=O)COc2ccccc2)cc1` (stereo not drawn), the Potency entry was “inactive”. On the same count and under the same terms, the same measure for `COc1cccc(CN2CCC(C(=O)NC(c3ccc4c(c3)OCO4)c3ccccn3)CC2)c1` (stereo not drawn): “inactive”. The same measure, in the same setting: next, `CC(=O)Nc1cccc(-c2ccnc3c2CC(C)(C(=O)NCc2ccco2)O3)c1` (stereo not drawn): “inactive”. In the case of `Cc1oc2ccc(O)c(CN3CCCCC3)c2c1C(=O)Nc1cccc(C(F)(F)F)c1`, the Potency was 28.2 µM (active).

Regarding `CCCCC[C@H](C)N1C[C@@H](COCc2ccccc2)Oc2cc(N3CCC[C@@H]3CO)ccc2S1(=O)=O`, the Potency result was “inactive”. Turning to `CC[C@]12C=CCN3CC[C@@]4(c5cc([C@@]6(C(=O)OC)C[C@H]7C[C@@H](C(C)(F)F)CN(Cc8c6[nH]c6ccccc86)C7)c(OC)cc5N(C)[C@H]4[C@@](O)(C(=O)OC)[C@H]1OC(C)=O)[C@@H]32`, the Potency result was “inactive”. Turning to `COc1ccc(C(=O)/C=C/Nc2ccccn2)cc1`, the Potency is 8.91 µM (active). As to `CC(C)(C)c1ccc(OCC(=O)N2CCC(c3nc4ccccc4s3)CC2)cc1`, the Potency entry is “inactive”. `Cc1ccc(C(NC(=O)C2CCN(CCOc3ccc(Cl)cc3Cl)CC2)c2ccccn2)cc1` (stereo not drawn): the Potency was 28.2 µM (active). As to `O=C1NC[C@H](Cc2ccc(O)cc2)N(C[C@@H]2CCCN2C[C@H](Cc2ccccc2)N2C[C@H](Cc3ccccc3)N(CC3CCCCC3)C(=O)C2=O)C1=O`, the Potency result is “inactive”. For `CN(Cc1ccccc1)C(=O)c1cccc(C(=O)N(C)Cc2ccccc2)c1`, the Potency entry was “inactive”. Still for that read-out and setting: next, `O=C(Nc1ccccc1Cl)/C(Cl)=C(\Cl)S(=O)c1ccccc1` (stereo not drawn): 3.55 µM (active); `C[C@@H]1CCC[C@H](C)N1CCCC(O)(c1ccccc1)c1ccccn1` (stereo partly drawn): “inactive”. Take `COc1ccc(-c2noc(CSc3nnc(-c4ccccc4)n3-c3ccc(F)cc3)n2)c(OC)c1`: the Potency entry was “inactive”. Take `Cc1ccccc1-c1nc(SCC(=O)N(C)c2ccccc2)c2c(=O)n(C)c(=O)n(C)c2n1`: the Potency result is “inactive”.

On to `Cc1cccc(Nc2nc(C)nc(N)c2S(=O)(=O)c2ccccc2)c1`, for which the Potency result was “inactive”.

These data come from PubChem BioAssay AID1745845 (National Center for Advancing Translational Sciences (NCATS), 2022).
